Laboratory results: the supplement of paper PMC11732987, “Enantioselective OTUD7B fragment discovery through chemoproteomics screening and high-throughput optimisation” (Communications Chemistry, 2025)

Key:
Experiment in all cases: log2 ratio of Biotin-Ahx-Ub-VS probe labelling (fragment/DMSO); higher = less target engagement (more negative = stronger competition), active = hit call of the paper (q ≤ 0.05, log2 ratio ≤ -1)
Details in all cases: compound concentration: 200 uM; treatment time: 3 h
USP42 = biological target: T1, USP42 (UniProt Q9H9J4)
T1 sequence (whole entry): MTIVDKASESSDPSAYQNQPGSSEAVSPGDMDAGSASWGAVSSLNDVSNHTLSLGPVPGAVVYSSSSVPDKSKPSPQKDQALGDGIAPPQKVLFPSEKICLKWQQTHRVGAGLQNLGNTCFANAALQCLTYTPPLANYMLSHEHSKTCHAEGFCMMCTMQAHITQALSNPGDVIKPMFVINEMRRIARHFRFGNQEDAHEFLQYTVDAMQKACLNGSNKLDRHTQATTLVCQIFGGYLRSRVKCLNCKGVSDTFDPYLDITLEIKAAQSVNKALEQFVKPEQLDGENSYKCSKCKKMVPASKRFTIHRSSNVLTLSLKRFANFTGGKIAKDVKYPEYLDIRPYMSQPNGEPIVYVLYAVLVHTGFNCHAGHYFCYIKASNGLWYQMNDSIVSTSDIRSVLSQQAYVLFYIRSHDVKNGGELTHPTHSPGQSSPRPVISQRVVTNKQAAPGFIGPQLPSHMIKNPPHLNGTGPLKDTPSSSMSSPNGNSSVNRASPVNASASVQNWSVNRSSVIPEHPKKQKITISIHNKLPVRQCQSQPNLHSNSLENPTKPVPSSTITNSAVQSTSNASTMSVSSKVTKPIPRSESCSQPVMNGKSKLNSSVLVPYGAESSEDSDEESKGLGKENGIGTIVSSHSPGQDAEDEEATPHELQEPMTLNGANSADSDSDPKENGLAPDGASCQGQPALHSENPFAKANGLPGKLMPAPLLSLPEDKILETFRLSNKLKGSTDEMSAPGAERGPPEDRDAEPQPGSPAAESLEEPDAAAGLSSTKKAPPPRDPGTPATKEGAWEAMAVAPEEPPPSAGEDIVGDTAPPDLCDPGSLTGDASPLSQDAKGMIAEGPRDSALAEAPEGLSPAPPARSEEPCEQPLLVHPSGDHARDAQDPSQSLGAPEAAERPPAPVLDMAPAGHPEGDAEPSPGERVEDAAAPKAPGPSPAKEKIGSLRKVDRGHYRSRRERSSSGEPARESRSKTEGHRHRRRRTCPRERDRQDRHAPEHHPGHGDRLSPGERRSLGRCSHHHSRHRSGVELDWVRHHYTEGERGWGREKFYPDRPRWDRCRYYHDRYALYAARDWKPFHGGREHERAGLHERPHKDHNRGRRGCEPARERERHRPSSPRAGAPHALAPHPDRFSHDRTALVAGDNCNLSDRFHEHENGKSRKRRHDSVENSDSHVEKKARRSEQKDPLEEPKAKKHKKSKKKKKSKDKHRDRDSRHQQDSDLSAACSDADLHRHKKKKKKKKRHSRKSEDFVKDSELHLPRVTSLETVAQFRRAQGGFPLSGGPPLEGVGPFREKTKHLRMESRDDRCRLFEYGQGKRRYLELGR
In short: (§1)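 HEK293T lysate, 495 µg per sample in Tris/CHAPS/IGEPAL buffer with protease inhibitors, was treated in triplicate with fragment at 200 µM or vehicle for 3 h and then with Biotin-Ahx-Ub-VS at 0.5 µM final for 1 h. Labelled DUBs were NeutrAvidin-enriched, digested with LysC and trypsin, and run by diaPASEF LC-MS/MS. Spectronaut label-free quantities were global-median-normalised, and values are average log2 fragment/vehicle ratios by unpaired t-test on proteins with ≥2 unique peptides.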

USP46 = USP46 (UniProt P62068)
In short: as §1

USP47 = biological target: T2, USP47 (UniProt Q96K76)
T2 sequence (whole entry): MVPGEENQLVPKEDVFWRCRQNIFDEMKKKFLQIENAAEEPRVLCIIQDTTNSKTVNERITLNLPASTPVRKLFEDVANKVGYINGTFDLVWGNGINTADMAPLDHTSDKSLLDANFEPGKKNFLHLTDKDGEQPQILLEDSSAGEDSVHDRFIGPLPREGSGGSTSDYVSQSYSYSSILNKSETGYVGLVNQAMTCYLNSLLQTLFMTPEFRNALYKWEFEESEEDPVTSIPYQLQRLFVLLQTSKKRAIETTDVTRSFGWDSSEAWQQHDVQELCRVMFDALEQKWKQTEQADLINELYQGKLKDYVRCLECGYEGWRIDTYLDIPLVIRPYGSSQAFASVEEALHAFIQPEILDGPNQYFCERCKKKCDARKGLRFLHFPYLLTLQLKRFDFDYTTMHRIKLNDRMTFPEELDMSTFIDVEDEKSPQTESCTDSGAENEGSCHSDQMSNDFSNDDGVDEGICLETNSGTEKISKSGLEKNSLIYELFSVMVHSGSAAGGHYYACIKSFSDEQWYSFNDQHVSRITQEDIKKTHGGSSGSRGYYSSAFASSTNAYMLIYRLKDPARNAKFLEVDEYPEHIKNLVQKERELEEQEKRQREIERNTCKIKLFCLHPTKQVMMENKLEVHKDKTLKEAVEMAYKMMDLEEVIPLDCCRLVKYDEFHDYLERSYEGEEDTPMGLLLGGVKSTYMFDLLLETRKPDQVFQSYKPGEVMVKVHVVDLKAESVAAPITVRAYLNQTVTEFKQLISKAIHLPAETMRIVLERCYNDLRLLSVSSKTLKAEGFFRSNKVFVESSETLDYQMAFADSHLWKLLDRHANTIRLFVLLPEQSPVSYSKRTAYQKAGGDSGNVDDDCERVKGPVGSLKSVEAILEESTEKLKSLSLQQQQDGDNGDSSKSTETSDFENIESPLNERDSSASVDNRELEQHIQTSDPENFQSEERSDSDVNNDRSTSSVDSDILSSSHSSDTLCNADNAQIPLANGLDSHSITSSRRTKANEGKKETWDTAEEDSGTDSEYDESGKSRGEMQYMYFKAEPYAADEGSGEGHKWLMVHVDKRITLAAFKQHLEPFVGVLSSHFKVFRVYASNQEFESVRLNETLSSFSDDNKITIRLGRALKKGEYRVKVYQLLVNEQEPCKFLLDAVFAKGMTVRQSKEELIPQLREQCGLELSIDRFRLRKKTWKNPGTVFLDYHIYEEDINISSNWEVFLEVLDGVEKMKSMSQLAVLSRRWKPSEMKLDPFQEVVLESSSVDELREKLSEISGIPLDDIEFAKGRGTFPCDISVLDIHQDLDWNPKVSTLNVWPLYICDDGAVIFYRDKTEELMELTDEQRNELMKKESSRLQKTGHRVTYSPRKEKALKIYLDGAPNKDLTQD
In short: as §1

USP48 = biological target: T3, USP48 (UniProt Q86UV5)
T3 sequence (whole entry): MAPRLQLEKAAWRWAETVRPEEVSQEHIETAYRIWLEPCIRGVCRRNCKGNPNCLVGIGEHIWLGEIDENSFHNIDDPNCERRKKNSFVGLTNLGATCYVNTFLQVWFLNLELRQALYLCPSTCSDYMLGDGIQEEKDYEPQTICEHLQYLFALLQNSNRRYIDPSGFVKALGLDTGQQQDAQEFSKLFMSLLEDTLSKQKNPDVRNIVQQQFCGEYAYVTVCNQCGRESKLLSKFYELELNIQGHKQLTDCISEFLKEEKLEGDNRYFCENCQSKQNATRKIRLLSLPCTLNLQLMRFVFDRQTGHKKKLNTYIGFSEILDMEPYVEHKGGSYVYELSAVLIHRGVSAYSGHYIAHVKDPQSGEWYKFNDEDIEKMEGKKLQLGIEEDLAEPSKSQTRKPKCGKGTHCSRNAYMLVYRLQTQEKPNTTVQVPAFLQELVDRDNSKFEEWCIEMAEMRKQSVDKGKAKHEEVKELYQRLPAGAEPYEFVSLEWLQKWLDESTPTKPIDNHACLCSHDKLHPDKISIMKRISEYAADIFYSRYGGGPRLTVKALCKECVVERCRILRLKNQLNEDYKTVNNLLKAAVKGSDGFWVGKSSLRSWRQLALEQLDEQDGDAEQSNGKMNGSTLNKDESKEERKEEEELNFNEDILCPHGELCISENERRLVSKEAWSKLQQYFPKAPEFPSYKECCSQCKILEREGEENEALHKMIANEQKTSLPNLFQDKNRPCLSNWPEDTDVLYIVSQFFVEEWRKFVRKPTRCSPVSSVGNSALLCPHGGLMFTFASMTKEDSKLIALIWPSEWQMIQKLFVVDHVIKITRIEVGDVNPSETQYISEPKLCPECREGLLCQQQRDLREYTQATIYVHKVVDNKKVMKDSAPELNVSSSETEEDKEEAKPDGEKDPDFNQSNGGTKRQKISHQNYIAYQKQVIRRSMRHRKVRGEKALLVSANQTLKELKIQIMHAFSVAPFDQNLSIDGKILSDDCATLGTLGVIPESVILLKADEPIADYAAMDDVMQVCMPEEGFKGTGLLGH
In short: as §1

USP5 = biological target: T4, USP5 (UniProt P45974)
T4 sequence (whole entry): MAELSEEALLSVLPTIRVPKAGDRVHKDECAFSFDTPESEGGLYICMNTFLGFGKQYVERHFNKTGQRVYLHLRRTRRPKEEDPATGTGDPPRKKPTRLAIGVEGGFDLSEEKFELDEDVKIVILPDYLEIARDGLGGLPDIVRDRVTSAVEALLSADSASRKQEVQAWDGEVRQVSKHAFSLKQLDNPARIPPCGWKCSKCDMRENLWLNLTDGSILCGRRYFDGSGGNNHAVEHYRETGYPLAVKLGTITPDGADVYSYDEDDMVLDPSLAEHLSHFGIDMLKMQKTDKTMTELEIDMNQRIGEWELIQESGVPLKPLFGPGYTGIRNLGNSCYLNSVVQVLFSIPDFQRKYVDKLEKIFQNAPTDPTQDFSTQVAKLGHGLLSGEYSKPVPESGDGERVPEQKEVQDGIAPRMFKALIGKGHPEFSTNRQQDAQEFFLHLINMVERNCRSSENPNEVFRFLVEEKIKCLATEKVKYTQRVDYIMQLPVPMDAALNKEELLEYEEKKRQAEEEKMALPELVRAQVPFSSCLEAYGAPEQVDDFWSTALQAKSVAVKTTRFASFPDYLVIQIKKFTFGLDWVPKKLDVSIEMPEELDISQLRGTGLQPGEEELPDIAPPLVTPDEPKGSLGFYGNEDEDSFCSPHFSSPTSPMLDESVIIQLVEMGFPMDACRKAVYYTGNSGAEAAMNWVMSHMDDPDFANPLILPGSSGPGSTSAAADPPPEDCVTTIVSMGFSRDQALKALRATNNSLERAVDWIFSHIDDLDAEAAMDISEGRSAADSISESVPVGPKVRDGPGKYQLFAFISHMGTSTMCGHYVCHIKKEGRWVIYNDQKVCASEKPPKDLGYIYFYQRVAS
In short: as §1

USP54 = USP54 (UniProt Q70EL1)
In short: as §1

USP7 = USP7 (UniProt Q93009)
In short: as §1

USP8 = biological target: T5, USP8 (UniProt P40818)
T5 sequence (whole entry): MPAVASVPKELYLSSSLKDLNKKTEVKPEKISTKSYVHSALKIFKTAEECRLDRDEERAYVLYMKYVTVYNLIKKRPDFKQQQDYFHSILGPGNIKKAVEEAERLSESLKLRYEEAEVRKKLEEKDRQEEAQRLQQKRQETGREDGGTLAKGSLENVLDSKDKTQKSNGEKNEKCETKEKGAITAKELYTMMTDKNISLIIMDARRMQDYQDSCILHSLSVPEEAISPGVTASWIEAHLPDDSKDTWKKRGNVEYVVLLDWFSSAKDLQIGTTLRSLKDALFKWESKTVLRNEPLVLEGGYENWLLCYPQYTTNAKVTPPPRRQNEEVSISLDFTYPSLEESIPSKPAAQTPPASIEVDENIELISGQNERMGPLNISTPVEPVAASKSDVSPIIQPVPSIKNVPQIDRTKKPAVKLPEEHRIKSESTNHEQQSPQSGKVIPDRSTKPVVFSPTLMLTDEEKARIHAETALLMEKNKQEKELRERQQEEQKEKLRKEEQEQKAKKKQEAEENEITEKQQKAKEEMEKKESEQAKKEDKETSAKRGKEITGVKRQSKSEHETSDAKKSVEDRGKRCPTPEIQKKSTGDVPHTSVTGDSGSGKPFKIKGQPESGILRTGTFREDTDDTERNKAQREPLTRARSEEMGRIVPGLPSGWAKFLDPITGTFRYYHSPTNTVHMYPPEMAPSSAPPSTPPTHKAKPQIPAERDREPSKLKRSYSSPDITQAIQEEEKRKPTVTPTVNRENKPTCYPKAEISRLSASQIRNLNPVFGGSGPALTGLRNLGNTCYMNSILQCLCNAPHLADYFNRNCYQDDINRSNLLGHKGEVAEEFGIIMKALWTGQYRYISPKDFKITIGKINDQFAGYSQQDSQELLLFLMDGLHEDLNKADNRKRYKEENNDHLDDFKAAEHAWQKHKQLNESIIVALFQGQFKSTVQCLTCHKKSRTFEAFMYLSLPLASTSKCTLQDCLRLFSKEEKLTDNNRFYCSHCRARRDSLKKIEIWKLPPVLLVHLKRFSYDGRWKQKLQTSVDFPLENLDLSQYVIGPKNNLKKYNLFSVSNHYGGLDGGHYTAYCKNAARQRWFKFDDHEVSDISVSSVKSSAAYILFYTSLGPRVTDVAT
In short: as §1

USP9X = USP9X (UniProt Q93008)
In short: as §1

UniProt O00487 = biological target: UniProt O00487
In short: as §1

Measured: log2 ratio of Biotin-Ahx-Ub-VS probe labelling

Sequence of USP54 (Q70EL1 whole entry): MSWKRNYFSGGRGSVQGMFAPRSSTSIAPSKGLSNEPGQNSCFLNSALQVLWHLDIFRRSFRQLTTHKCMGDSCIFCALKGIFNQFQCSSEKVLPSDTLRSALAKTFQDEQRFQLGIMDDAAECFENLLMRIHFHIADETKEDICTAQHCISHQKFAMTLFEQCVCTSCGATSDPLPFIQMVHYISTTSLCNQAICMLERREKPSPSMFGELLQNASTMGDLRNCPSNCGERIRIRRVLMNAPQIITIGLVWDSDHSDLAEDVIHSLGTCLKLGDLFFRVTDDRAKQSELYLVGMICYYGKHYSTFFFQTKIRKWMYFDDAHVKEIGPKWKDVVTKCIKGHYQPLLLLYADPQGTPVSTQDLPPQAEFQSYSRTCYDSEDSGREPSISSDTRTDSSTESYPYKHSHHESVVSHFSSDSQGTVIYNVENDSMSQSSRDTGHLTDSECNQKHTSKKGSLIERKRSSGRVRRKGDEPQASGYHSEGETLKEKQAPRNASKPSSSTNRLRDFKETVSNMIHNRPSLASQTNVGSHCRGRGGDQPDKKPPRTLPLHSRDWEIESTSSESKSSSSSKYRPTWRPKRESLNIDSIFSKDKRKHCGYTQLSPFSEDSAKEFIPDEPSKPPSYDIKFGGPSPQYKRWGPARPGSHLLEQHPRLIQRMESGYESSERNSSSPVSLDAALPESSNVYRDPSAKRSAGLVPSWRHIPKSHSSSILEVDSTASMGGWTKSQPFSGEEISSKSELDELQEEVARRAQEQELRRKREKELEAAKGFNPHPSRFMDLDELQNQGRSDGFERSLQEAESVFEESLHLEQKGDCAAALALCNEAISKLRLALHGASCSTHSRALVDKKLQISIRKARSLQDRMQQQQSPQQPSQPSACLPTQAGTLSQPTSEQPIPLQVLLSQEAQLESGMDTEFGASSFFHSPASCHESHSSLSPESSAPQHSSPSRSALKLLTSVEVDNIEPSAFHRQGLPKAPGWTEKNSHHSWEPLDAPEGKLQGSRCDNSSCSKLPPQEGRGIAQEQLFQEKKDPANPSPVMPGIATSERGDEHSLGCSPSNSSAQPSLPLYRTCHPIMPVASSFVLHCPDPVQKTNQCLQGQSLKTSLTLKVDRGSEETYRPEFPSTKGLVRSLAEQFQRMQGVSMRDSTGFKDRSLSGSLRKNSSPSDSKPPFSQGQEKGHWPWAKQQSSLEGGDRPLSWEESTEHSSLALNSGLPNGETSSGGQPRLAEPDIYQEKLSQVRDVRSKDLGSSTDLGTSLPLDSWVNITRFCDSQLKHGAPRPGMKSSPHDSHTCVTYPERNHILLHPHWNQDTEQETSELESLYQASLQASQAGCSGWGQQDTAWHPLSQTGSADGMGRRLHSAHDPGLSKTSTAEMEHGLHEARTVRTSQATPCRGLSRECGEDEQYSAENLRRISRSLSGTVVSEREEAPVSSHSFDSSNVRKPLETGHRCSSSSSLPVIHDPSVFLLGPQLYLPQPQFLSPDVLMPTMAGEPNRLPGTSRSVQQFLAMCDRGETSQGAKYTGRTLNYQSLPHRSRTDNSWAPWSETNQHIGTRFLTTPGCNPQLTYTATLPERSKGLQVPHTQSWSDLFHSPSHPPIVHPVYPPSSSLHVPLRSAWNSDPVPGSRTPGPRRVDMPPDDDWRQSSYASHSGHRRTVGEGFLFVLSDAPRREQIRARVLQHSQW
Sequence of UniProt O00487 (O00487 whole entry): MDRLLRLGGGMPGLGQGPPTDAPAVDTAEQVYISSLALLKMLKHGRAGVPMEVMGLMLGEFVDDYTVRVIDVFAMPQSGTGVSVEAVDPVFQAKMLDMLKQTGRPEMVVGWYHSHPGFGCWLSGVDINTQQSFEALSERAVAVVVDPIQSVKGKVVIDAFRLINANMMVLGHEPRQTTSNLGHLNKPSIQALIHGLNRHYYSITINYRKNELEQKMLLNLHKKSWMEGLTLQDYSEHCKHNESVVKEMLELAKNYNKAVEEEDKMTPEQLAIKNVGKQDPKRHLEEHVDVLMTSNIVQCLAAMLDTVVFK
Sequence of USP46 (P62068 whole entry): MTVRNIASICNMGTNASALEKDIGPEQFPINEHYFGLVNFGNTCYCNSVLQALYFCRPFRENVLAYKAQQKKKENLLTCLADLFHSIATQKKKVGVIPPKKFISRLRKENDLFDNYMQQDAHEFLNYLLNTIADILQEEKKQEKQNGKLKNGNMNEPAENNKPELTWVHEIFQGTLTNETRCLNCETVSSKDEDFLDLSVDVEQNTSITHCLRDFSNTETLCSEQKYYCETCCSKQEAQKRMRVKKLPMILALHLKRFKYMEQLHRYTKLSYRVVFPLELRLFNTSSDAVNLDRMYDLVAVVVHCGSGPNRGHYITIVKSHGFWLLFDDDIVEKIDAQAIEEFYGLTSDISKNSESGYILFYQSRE
Sequence of USP9X (Q93008 whole entry): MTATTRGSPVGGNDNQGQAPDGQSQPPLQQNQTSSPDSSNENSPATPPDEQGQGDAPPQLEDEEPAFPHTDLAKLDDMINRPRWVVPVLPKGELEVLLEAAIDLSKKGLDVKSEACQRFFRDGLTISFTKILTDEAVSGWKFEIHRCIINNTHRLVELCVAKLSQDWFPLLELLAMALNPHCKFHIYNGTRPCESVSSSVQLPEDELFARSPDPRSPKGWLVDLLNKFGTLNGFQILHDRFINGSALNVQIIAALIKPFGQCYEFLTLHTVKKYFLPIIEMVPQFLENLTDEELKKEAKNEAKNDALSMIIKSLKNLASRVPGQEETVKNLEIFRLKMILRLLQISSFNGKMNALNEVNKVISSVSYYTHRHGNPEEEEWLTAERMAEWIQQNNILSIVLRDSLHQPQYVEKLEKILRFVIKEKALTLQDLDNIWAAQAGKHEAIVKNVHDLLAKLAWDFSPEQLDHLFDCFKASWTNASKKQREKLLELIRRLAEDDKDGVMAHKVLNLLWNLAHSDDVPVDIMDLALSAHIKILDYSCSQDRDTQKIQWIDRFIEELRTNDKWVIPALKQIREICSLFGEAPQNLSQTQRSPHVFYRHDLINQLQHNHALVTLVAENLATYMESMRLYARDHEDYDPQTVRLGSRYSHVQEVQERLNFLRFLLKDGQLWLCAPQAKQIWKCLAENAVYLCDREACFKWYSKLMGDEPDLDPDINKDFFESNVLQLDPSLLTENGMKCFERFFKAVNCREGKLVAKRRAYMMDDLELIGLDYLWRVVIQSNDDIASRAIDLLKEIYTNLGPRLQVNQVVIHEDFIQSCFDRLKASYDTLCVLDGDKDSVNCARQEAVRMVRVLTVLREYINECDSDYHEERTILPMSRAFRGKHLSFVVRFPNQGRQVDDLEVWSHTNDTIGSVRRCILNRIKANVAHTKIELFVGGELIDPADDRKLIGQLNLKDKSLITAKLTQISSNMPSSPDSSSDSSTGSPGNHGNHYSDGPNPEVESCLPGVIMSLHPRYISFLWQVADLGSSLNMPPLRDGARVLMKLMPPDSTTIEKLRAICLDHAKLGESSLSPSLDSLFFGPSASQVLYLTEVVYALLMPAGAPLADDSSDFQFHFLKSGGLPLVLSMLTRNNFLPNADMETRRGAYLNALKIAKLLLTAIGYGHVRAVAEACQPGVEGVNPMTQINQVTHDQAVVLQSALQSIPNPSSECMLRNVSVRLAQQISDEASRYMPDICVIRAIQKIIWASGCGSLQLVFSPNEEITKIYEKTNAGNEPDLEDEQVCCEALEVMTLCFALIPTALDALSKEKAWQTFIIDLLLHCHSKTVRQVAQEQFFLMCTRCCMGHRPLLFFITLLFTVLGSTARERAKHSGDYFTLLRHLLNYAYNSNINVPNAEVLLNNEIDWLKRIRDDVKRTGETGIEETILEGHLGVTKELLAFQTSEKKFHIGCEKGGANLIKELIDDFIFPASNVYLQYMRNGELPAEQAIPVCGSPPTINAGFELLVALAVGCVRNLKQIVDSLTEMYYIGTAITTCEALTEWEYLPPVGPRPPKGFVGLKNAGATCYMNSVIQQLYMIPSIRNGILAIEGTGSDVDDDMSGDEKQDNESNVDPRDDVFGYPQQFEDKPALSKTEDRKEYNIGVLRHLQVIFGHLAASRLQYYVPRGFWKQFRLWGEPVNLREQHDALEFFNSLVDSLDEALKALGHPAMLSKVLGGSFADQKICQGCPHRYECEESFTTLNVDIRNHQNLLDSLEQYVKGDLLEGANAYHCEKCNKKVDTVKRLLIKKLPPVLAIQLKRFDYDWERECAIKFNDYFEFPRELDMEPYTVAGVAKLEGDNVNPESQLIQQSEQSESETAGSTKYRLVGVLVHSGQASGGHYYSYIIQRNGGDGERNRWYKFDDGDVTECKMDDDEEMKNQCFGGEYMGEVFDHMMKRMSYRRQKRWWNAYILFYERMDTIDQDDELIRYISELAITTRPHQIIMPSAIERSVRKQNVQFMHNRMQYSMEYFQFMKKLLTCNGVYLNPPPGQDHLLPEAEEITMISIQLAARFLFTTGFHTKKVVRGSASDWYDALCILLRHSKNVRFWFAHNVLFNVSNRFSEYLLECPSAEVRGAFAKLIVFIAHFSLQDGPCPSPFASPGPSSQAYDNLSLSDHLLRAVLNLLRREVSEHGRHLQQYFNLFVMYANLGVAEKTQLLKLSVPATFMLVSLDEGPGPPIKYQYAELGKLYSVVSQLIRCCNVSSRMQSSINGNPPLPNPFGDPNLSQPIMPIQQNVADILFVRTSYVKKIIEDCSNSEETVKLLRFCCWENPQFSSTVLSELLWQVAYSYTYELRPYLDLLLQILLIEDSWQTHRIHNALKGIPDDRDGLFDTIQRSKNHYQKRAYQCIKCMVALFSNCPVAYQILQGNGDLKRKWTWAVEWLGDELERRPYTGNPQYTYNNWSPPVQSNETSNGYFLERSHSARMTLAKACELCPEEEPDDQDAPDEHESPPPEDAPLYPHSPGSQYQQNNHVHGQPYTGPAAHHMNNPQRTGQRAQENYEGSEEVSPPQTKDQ

O=C(CCl)N1CCCCCC1c1ncon1 (stereo not given)
inactive: USP42 -0.342 | USP46 0.113 | USP47 -0.552 | USP48 -0.467 | USP5 0.214 | USP54 0.731 | USP7 -0.491 | USP8 -0.0227 | USP9X -0.226 | UniProt O00487 -0.0641
